# Experimental data reported in PubChem BioAssay AID2685 (National Center for Advancing Translational Sciences (NCATS), 2010).
# The whole screen tested about 320,000 compounds, of which about 2,100 (0.66%) were called active. Inconclusive results (about 53%) are left out. The sample holds actives, similar compounds and a random draw of the others, so the mix is not that of the screen. The call rests on the fitted dose curve; in most records, active means well fitted inhibition curve with a large enough effect in the signal ratio, with a control signal flat (not every such curve was filed as active); inconclusive means small, poorly fitted or top-dose-only effect, or effect the other way, or a change in a side signal; inactive means flat fitted curve, though single readings scatter; the % refers to the signal ratio.
# Assay: qHTS Assay for Lipid Storage Modulators in Drosophila S3 Cells;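 on cell number change: cells counted by Cell Tracker Red CMTPX staining in the red channel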; on lipid storage change, negative = inhibition: on the % scale 0 is the no-effect control and ±100 the full control effect
# Conditions: BODIPY lipid droplet fluorescence, 18-24 h, cells fed with added oleic acid; cell number change: measured here: cell count max response; series mostly up to 46.1 µM
# Summary of the method: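 Laser-scanning cytometry quantifies lipid droplet accumulation (500–530 nm total intensity; droplet/cell object ratio) in oleic acid-fed (400 uM added) Drosophila S3 cells treated with a concentration series. 20 uM Triacsin C defined 100% inhibition.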
# Potency means the concentration at half of the fitted maximal effect.
Compound,Potency,cell number change,"lipid storage change, negative = inhibition"
COc1ccc(CN2C(=O)c3cccnc3C2=O)cc1S(=O)(=O)NC1CCCCC1C (stereo not given),inactive,-3.23%,
Cc1cc2occ(CC(=O)Nc3nccs3)c2cc1C(C)C,inactive,,
COC(=O)[C@H](CCSC)NC(=O)Nc1cc(C)ccc1C,inactive,,
CCc1ccc(NC(=O)CSc2nc3ccccc3nc2N2CCCCC2)cc1,13 µM (active),25.4%,
CC(=C/c1ccco1)/C=N/NC(=O)c1nnn(-c2nonc2N)c1CN(C)C,inactive,,
O=C(C1=C(O)C(=O)N(c2ncccn2)C1c1cccc(Cl)c1)c1ccco1 (stereo not given),6.51 µM (active),5.29%,
COc1ccc2[nH]c(C(=O)O)c(CCN3C(=O)c4ccc(C(=O)O)cc4C3=O)c2c1,inactive,,
COc1ccc(NC(=O)COC(=O)[C@@H]2CCCN2C(=O)c2cccs2)cc1,29.1 µM (active),7.9%,
CCS(=O)(=O)c1nc(S(=O)(=O)c2ccc(C)cc2)c(NCc2ccccn2)s1,inactive,2.5%,
C/C(CC(=O)Nc1ccc2c(c1)OCCO2)=N\NC(=O)c1ccccc1F,inactive,8.06%,
Cn1c(=O)c(C(=O)NNC(=O)c2ccccc2F)c(O)c2ccccc21,inactive,13%,
CCOc1cc(/C=C/c2cccc[n+]2C)ccc1OCC(=O)Nc1ccc(C)cc1,inactive,2.56%,
COc1cccc(C(=O)Nc2cccc(OC(C)=O)c2)c1,inactive,-9.37%,
CCCCN(C(=O)C1CC(=O)N(Cc2ccc(C)cc2)C1)c1c(N)n(CCCC)c(=O)[nH]c1=O (stereo not given),inactive,2.26%,
CC(C)(C)c1ccc(C(=O)N2CCC3(CC2)NCCc2[nH]cnc23)cc1,inactive,22.1%,
CC(C)Cn1c(/C=N/Nc2nc3ccccc3[nH]2)nc2ccccc21,inactive,-7.46%,
O=C(CCn1[nH]c(=O)c2ccccc2c1=O)NCCO,11.6 µM (active),1.53%,
COc1ccc(-n2nc([N+](=O)[O-])c(=NCCc3ccc(OC)c(OC)c3)n2O)cc1,0.82 µM (active),-7.82%,
COc1ccc(OC)c(N(CC(=O)Nc2ccc(NC(C)=O)cc2)S(C)(=O)=O)c1,inactive,18.4%,
Cc1ccc2occ(/C=N/NC(=O)c3ccccc3O)c(=O)c2c1,inactive,1.16%,
O=C(CCN1C(=O)C2C3C=CC(C3)C2C1=O)NC1CCCCC1 (stereo not given),inactive,,
COc1ccc(-c2nc(SC(C)C(=O)Nc3ccc(NC(C)=O)cc3)n[nH]2)cc1 (stereo not given),inactive,32.4%,
COc1cccc(/C(C)=N/NC(=O)c2cc(-c3cccnc3)nc3ccccc23)c1,inactive,11.2%,

Compound,Potency,cell number change,"lipid storage change, negative = inhibition"
Cc1cc(C)c2[nH]c3nc(SCC(=O)O)nnc3c2c1,inactive,15.4%,
O=C(/C=C/c1ccccc1)NC(NC(=S)Nc1cccc(O)c1)C(Cl)(Cl)Cl (stereo not given),inactive,11.8%,
COCCNC(=O)CN1C(=O)NC2(CCCc3cc(OC)ccc32)C1=O (stereo not given),inactive,,
O=C(CNS(=O)(=O)c1ccc(Br)s1)NC1CCCc2ccccc21 (stereo not given),inactive,-8.37%,
Cc1c(C(=O)NCc2ccc(F)cc2)oc2ccc(S(=O)(=O)N3CCOCC3)cc12,inactive,-3.6%,
O=C(/C=C/c1ccco1)c1ccc(NC(=O)C23CC4CC(CC(C4)C2)C3)cc1,16.4 µM (active),-23.6%,
O=C(O)CCc1nc(-c2cccs2)no1,inactive,-23%,
CC(NC(=O)COC(=O)CCN1C(=O)C2CC=CCC2C1=O)c1ccc(Br)cc1 (stereo not given),9.2 µM (active),1.69%,
Cc1ccc2occ(/C=N/NC(=O)c3ccccc3Br)c(=O)c2c1,inactive,,
COc1cccc(CNC(=O)CN(C)S(=O)(=O)c2ccc3c(c2)c(=O)n(C)c(=O)n3C)c1,inactive,-15.3%,
O=C(COC(=O)C1CCN(c2ccc(C(F)(F)F)cn2)CC1)NCc1ccc(Cl)cc1Cl,inactive,7.81%,
O=C(c1ccco1)N1CCCC(c2nc3c(nnn3Cc3ccccc3)c(=O)[nH]2)C1 (stereo not given),inactive,1.8%,
CSc1cc(C)n(-c2ccc(Cl)cc2)c(=S)c1C(C)=O,inactive,5.69%,
Cc1nc2ccc(NS(=O)(=O)c3ccccc3F)cc2s1,inactive,3.06%,
CC(=O)NCCn1c(SCC#N)nc2ccccc2c1=O,inactive,8.06%,
O=C(OCCOCCN=C1NS(=O)(=O)c2ccccc21)c1ccc(F)cc1,1.64 µM (active),13.2%,
O=C(CCN1c2ccccc2Sc2ccccc21)Oc1ccccc1,inactive,-0.775%,
CCC(=O)Oc1ccc2c(=O)c(-c3ccc4ccccc4n3)c(CC)oc2c1C,inactive,1.88%,
CC(=O)Nc1ccc(S(=O)(=O)c2ccc(C)cc2)cc1,inactive,-22.1%,
O=C(CN(C(=O)CCC(=O)Nc1nccs1)c1ccc2c(c1)OCO2)NCc1ccccc1,inactive,,
COc1ccc(CC(=O)N(C)Cc2cccc(F)c2)cc1S(=O)(=O)N1CCOCC1,inactive,18.8%,
Cc1onc(-c2ccccc2)c1C(=O)N/N=C/c1ccc(Br)cc1,inactive,8.96%,
CN1CCN(c2nc3ccccn3c(=O)c2C=O)CC1,inactive,25%,

Compound,Potency,cell number change,"lipid storage change, negative = inhibition"
Cc1cccc(-n2c(C)cc(C(=O)NC3CCCCC3)c2C)c1,20.6 µM (active),-27.1%,
CCCSc1ccc([C@@H]2[C@H]3C(=O)N(CC)C(=O)[C@H]3[C@]3(C(=O)OC)CCCN23)cc1OC,inactive,11.7%,
COc1ccc(C(=O)Nc2cnc(NC(=O)c3cccs3)cc2C)cc1,inactive,-9.21%,
COc1ccc(C2CC(=O)c3sc(NC(C)=O)nc3C2)cc1 (stereo not given),inactive,20.9%,
CCOc1c(Br)cc(CNc2ccc(N3CCOCC3)cc2)cc1OC,inactive,-20.8%,
COc1ccc(/C=C/C(=O)O)cc1S(=O)(=O)NC1CCS(=O)(=O)C1 (stereo not given),inactive,23.6%,
COc1ccc(CC(=O)Nc2c3c(nn2C(C)(C)C)CS(=O)(=O)C3)cc1OC,inactive,17%,
O=C(O)c1cccc(Nc2ncnc3ccc(Br)cc23)c1,inactive,-2.61%,
Cc1cc(NC(=O)CCC(=O)N(CC(=O)NCC2CCCO2)c2ccc(C)c(C)c2)no1 (stereo not given),1.03 µM (active),-10%,
COCc1cc(C)nc(SCC(=O)Nc2ccccc2N2CCOCC2)c1C#N,13 µM (active),-22.4%,
CCOc1cc(CNCCCN2CCOCC2)ccc1OCC(=O)Nc1cccc2ccccc12,inactive,9%,
CCOC(=O)N1CCN(C(=O)C(C)N(c2ccccc2)S(C)(=O)=O)CC1 (stereo not given),inactive,2.57%,
CCc1ccc(CN(C)C(=O)c2cc(COc3cccc4cnccc34)on2)cc1,inactive,14.5%,
C=CCN(C(=O)c1csnn1)C(C(=O)NC1CCCC1)c1ccccc1F (stereo not given),inactive,-7.62%,
CCN1C(=O)[C@@H]2[C@@H](c3ccc(-c4ccccc4)cc3)N3CCCC[C@@]3(C(=O)OC)[C@@H]2C1=O,inactive,15.8%,
CCOC(=O)c1c(NC(=O)c2ccc(S(=O)(=O)N3CCOCC3)cc2)sc2c1CCN(C(C)C)C2,inactive,6.84%,
CC(/C=N/NC(=O)c1cccnc1)=C\c1ccco1,inactive,4.96%,
O=C1CSC(c2cccnc2)N1c1ccc(Cl)cc1 (stereo not given),inactive,-17.2%,
Nc1cc([N+](=O)[O-])ccc1Nc1ccc(O)cc1,inactive,-13.9%,
CC1CN(C(=O)CCN2C(=O)c3ccccc3C2=O)CC(C)O1 (stereo not given),inactive,7.71%,
O=C(c1c[nH]c(C(=O)C(Cl)(Cl)Cl)c1)c1ccccc1Cl,25.9 µM (active),-14.7%,
COc1ccc(C(=O)C(C)OC(=O)c2cccc(S(=O)(=O)Nc3cc(Cl)c(OC)cc3OC)c2)cc1 (stereo not given),inactive,-7.94%,
COc1ccc(/C=C2\SC(=S)N(CCCC(=O)N3CCN(C)CC3)C2=O)cc1,inactive,-9.52%,

Compound,Potency,cell number change,"lipid storage change, negative = inhibition"
Cc1cc(CN2CCCC(N3CCc4ccccc4C3)C2)cc(C)c1O (stereo not given),inactive,-2.22%,
Cc1cc(=O)oc2c3c(cc(OCC(=O)NCC(=O)O)c12)OC(C)(C)CC3,inactive,13.8%,
CC1CCCCC1NC(=O)c1ccc(S(=O)(=O)N2CCCC2)cc1 (stereo not given),inactive,25.1%,
CCN(CC)c1ccc(C=C2C(=O)OC(c3ccccc3)OC2=O)cc1 (stereo not given),inactive,18.7%,
COc1ccc(C(C)=O)cc1COc1ccc(F)cc1,,-1.38%,21.6% [at 9.22 µM] (inactive)
COC(=O)c1ccc(Cc2ccccc2)o1,25.9 µM (active),0.155%,
O=C(O)c1cc2nc3c(c(C(F)(F)F)n2n1)CCCC3,inactive,-17.1%,
O=C(CN1C(=O)NC2(CCCC2)C1=O)Nc1ccccc1F,inactive,-18%,
COc1ccc(NC(=O)CN2C(=O)NC3(CCCC3)C2=O)c(OC)c1,inactive,-7.62%,
COc1cccc(NS(=O)(=O)c2ccc(-n3cccn3)cc2)c1,0.0517 µM (active),-7.08%,
CC(C)(C)C(=O)N1CCN(c2ccc(NC(=O)c3ccc4c(c3)OCCO4)cc2)CC1,16.4 µM (active),-3.48%,
COc1ccc(CCNC(=O)C2CCN(C(=O)c3ccc(Cl)cc3)CC2)cc1,inactive,-13.5%,
O=C1C2CCCN2C(c2cccs2)N1c1ccc(F)cc1 (stereo not given),inactive,-1.44%,
Cc1ccccc1C(=O)Nc1ccc2nc3n(c(=O)c2c1)CCCC3,inactive,22.5%,
CCOc1ccc(S(=O)(=O)Oc2ccc3ccccc3c2)cc1,inactive,-10%,
COc1ccc(OC)c(S(=O)(=O)N2CCN(c3ccccn3)CC2)c1,inactive,-24%,
COCCn1c(=O)[nH]c2cc(C(=O)N3CCN(c4ccccc4F)CC3)ccc2c1=O,11.6 µM (active),-14.1%,
CCCCN(c1ccccc1)S(=O)(=O)c1cccc2cccnc12,inactive,,
COC(=O)C1CCN(Cc2cc(=O)oc3cc(C)c(Cl)cc23)CC1,inactive,14.6%,
OCCCNc1ncnc2oc(-c3ccccc3)c(-c3ccccc3)c12,inactive,13.3%,
Cc1cc(-n2cnnn2)cc(C)c1S(=O)(=O)NCCOc1ccccc1,inactive,-19.8%,
O=C(CN1C(=O)CCS(=O)(=O)c2ccccc21)Nc1cccc(F)c1,23.1 µM (active),3.53%,
O=C(O)c1ccc(CNC(=O)c2ccc(S(=O)(=O)N3CCCCC3)cc2)cc1,inactive,-13.8%,
